Screening results as filed in PubChem BioAssay.
Spn DPM-DC inh: blocks S. pneumoniae diphosphomevalonate decarboxylase; purified DPM-DC, PK/LDH coupled NADH fluorescence; calls only at 10 µM; actives 0.49% (n = 65,000);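 active means the 320 compounds with the highest percent inhibition in the single-dose primary screen, excluding strongly autofluorescent ones, cut at about 32% in these data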;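 further: kinetic rate of NADH fluorescence loss reporting ADP formed by the decarboxylase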
MK inhibit: blocks S. pneumoniae mevalonate kinase | inhibition, % at 10 µM | actives 0.48% (n = 65,000) | purified MK, PK/LDH-coupled NADH absorbance 340 nm | AID 555;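 active means ranked among the strongest by inhibition in the single 10 µM screen, a fixed top-ranked set picked for dose follow-up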
Abs 340nm: absorbance at 340 nm; compound absorbance at 340 nm, fold over control; fold change at 10 µM; 65,000 tested, under 10 active;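 active means at 10 µM dose, initial 340 nm absorbance at least 2 fold that of control wells; inactive means change under 2 fold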;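 further: initial absorbance extrapolated from kinetic A340 decline of NADH oxidation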
NADH coupling: inhibition of NAD/NADH coupling enzymes, library profiling. coupled PK/LDH NADH assays, four targets. IC50, µM (top dose mostly 10 µM), without a hit: at the top dose inhibition. actives 0.02% (n = 65,000). AID 774;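 active means single-dose screening hits from any of four coupled enzyme assays that gave an IC50 when retested across doses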;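 further: the DPM-DC format reads NADH fluorescence rather than 340 nm absorbance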
PMK inhibit: inhibitors of Streptococcus pneumoniae phosphomevalonate kinase; purified PMK, PK/LDH-coupled NADH absorbance 340 nm; inhibition, % at 10 µM; actives 0.49% (n = 65,000);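 active means top-ranked compounds by inhibition in the single 10 µM screen, taking a fixed number of the strongest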;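 further: 0% = full reaction with DMSO carrier and 100% = background rate without enzyme reaction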
Fluor 339 460: intrinsic fluorescence of library compounds, ex339/em460 – biochemical, MLSMR library, data from DPM-DC assay, artefact control, profiling panel; actives 5.5% (n = 65,000); fluorescence fold increase at 10 µM; compound autofluorescence, ex339/em460 nm, NADH buffer; hits give high values; 1 = no-compound wells, NADH background; AID 709;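 active means at 10 µM, mean starting fluorescence two-fold or more over control wells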;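 further: signal is the first read of a kinetic run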
Active calls of the source: *; i = inactive; x = not tested or not shown; + = active, no number. Rows were chosen to be rich in hits. Some 6.8% of all compounds tested hit in one or more screens of this group.

SMILES	Spn DPM-DC inh	MK inhibit	Abs 340nm	NADH coupling	PMK inhibit	Fluor 339 460
COc1cc(NC(=O)c2ccco2)c(OC)cc1NC(=O)CCC(=O)Nc1cc(C)ccc1C	+	7	1	37%	8	2.7*
COc1ccc(N2CCN(C(=O)c3ccc(OCC4CCCO4)cc3)CC2)cc1 (centres undefined)	i	2	1	1%	0	1.1
COc1cc(CNc2ccc3c(c2)CCC3)cc(OC)c1O	i	44*	1.1	15%	0	1.1
COc1ccc(-c2nc(C#N)c(NCC3CCCO3)o2)cc1 (centres undefined)	x	4	1.1	2%	0	2.3*
COc1ccc(C(=O)Nc2nccs2)cc1OC	i	3	1.1	4%	10	1.1
COc1ccc(-c2nc(C#N)c(N3CC(C)OC(C)C3)o2)cc1OC (centres undefined)	x	7	1.1	4%	0	2.1*
CCOC(=O)c1csc(NC(=O)CSc2nnnn2CC)n1	i	11	0.99	6%	6	1
CCCN1CCN(C(=O)c2cccc3c2C(=O)N(CCOC)C3)CC1	i	7	1	3%	3	1.1
COc1cc(CN(C)CCc2ccccn2)cc(OC)c1OC	i	52*	1.1	22%	15	1.1
COc1ccc2[nH]c(=O)c(CN(Cc3cccs3)Cc3nnnn3C(C)(C)C)cc2c1	i	4	1	6%	12	1.8
Cc1cc(C)c(NC(=O)CN2CCN3CCCC3C2)c(C)c1 (centres undefined)	i	10	0.97	9%	17	1.1
CCCc1nnc(NC(=O)c2c(O)c3cccc4c3n(c2=O)CCC4)s1	i	10	1	10%	12	2.8*
C#CC(C)(CC)NC(=O)c1cc(OC)c(OC)c(OC)c1 (centres undefined)	i	2	1	6%	13	1.1
COc1ccc(CNC(=O)CN(C(=O)c2cc3sccc3n2C)C2CCCC2)cc1	i	10	1	6%	7	1.1
CCn1c(CNC(=O)c2cccc(C)c2)nc2ccccc21	i	3	1.1	2%	4	1.1
Cc1ccc(C)c(N(CC(=O)NC2CCCC2)C(=O)CCCC(=O)Nc2ccccn2)c1	i	0	0.98	6%	48*	1
Cc1ccc(-c2nc3ccccc3n3nnnc23)cc1	x	9	1.1	8%	7	3.8*
CCOC(=O)c1sc2nc(-c3ccco3)c3c(c2c1N)CC(C)(C)OC3	i	9	1.1	11%	0	2
O=C1CCN(C(=O)c2ccccc2)C2CCCCC12 (centres undefined)	i	8	1	2%	4	1.1
O=c1cc(-c2ccccc2)[nH]c2nc3ccccc3n12	x	11	1	3%	0	2.5*
C=CCOc1nc(N2CCCC2)nc(N2CCCC2)n1	i	0	0.99	4%	19	1
CCOCC(=O)Nc1c(C(=O)Nc2ccccc2OC)oc2ccccc12	x	0	1.1	2%	3	5.1*
Cc1cc(NC(=O)CSc2ccc3nnc(-c4ccc(F)cc4)n3n2)no1	i	0	1	7%	13	2
O=C(NCCn1ccc2ccccc21)c1ccc2c(c1)OCO2	x	5	1.1	6%	6	2.1*
O=C(O)C1CCN(C(=O)COc2ccc3c4c(c(=O)oc3c2)CCC4)CC1	i	14	1.1	18%	16	3.2*
SMILES	Spn DPM-DC inh	MK inhibit	Abs 340nm	NADH coupling	PMK inhibit	Fluor 339 460
N=c1c(C(=O)NCc2ccc(F)cc2)cc2c(=O)n3ccccc3nc2n1CC1CCCO1 (centres undefined)	x	5	1	7%	9	3.9*
O=C(NCCCNC(=O)c1ccccn1)c1ccccn1	i	0	0.99	4%	25*	1.1
CCOC(=O)c1cc2c(=O)n3ccccc3nc2n(C(C)C)c1=NC(=O)c1ccncc1	+	8	1.1	15%	4	1.6
O=C1C=C(NCCN2CCOCC2)CC(c2ccccc2)C1 (centres undefined)	i	0	1	7%	19	1.1
Cc1ccc2nc(NC(=O)c3ccc(Cn4cc(Cl)cn4)o3)sc2c1	i	1	1.1	0%	0	2.2*
Nc1c(S(=O)(=O)c2cccs2)c2nc3ccccc3nc2n1CC1CCCO1 (centres undefined)	x	9	1	4%	10	3*
N#Cc1cc(N)c(Nc2ccccc2)cc1C#N	i	0	1.1	14%	10	3.5*
CC(C)CNS(=O)(=O)c1ccccc1C(=O)N1CCCCC1	i	8	1	4%	5	1.1
COc1ccccc1-c1c(C#N)c(SCC(=O)N2CCCC2)nc(C)c1C(N)=O	i	11	1	7%	0	1.1
OCCN(Cc1ccccc1)Cc1ccc(F)c(F)c1	i	35	1.1	15%	5	1.1
COc1ccc(-c2cn3cc(C)ccc3n2)cc1OC	x	0	1	2%	0	2.5*
Cc1cccc(-n2c(N)cc(=O)[nH]c2=S)c1	i	5	1.1	7%	16	1.2
COc1ccc(-c2c3c(nc4sc(C(=O)Nc5cc(C)on5)c(N)c24)CCC3)cc1	+	3	1	16%	7	2.6*
COCc1c(C)cc(C)c(/C=N/O)c1C	i	6	1.1	4%	5	1.1
Cc1ccc(OC(=O)CCc2c(C)nc3ncnn3c2C)cc1	i	7	0.99	2%	11	1.1
COC(=O)C1=CN(C(C)C)C=C(C(=O)OC)C1c1cc2c(cc1Br)OCO2	i	7	1	5%	4	2*
COCC(=O)N(C)c1nnc(-c2ccccn2)s1	i	0	0.99	3%	4	2*
Nc1nc(C2CCCN2S(=O)(=O)c2ccc(Cl)cc2)cs1 (centres undefined)	i	3	1	5%	13	1
Cc1cc2nn(-c3ccccc3)nc2cc1NC(=O)c1cccs1	i	1	1.1	1%	1	1.3
N#Cc1nn(-c2ccccc2)nc1N1CCCCC1	x	0	1	6%	12	5*
Cc1ccc2nc(-c3ccc(NC(=O)c4ccco4)cc3)[nH]c2c1	i	0	1.1	3%	3	1.1
